This is a sample that favours compounds with a hit; in the whole collection about 0.82% have one here.
GPT2 inh: inhibitors of human GPT2 alanine aminotransferase | Q8TD30 | Recombinant GPT2, coupled pyruvate oxidase/HRP Amplex Red fluorescence | Potency, µM (top dose mostly 57.7 µM), most hits filed as inhibitors | actives 0.25% (n = 100,000) | AID 1671188; note: nearly all actives have a fitted effect of over 60% in size
Target sequence (Q8TD30 whole entry, looked up): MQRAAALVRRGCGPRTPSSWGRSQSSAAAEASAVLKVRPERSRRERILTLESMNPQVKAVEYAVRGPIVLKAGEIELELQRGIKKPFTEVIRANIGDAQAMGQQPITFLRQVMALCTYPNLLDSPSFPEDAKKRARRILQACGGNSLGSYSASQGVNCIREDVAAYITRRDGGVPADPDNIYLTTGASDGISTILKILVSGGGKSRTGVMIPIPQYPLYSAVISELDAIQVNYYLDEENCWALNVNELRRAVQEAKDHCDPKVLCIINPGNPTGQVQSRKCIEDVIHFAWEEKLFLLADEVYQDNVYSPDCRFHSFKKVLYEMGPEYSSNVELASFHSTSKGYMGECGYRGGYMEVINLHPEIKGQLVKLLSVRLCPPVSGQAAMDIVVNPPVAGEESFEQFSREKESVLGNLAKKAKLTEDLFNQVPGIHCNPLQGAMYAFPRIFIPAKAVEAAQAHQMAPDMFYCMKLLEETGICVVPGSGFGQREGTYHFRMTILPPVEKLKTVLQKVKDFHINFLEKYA
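Inhibition is scored from Amplex Red fluorescence generated when pyruvate oxidase and HRP act on pyruvate released by GPT2. Reactions contain 10ng/uL enzyme, 250uM a-KG and 2mM L-alanine and run 30 min at room temperature.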
IP6K1 inhibitor: blocks human inositol hexakisphosphate kinase 1. Q92551. IP6K1 kinase, ADP-Glo luminescence, 2 h; active compounds read low. activity change, % (series mostly up to about 58 µM). actives 0.81% (n = 140,000). AID 1645851; in the data active = activity change below about -25%
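ADP-Glo luminescence measures ADP made by human IP6K1 during a 2 h RT reaction with ATP/IP6 (mix at 1.3 mM/130 uM); top library doses 57.5 and 19.1 uM final.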
IP6K1 inh cnf: confirmation of human IP6K1 inhibitors | shares compounds with IP6K1 inhibitor | Potency, µM (titrated, usually from 49 µM), most hits filed as inhibitors | recombinant IP6K1 kinase, ADP-Glo luminescence, 2 h | actives 13% (n = 1,200); note: nearly all actives have a fitted effect of over 65% in size
Hits are given with their value; - = inactive; ? = inconclusive; . = not tested or not shown; ! = repeats disagree; [ ] = another dose, or the depositor's remark. Unless noted, calls come from the whole dose curve; as a rule, active = well fitted curve in the direction sought with a large enough effect; inconclusive = small, poorly fitted or top-dose-only effect, or another doubt; inactive = no such curve, though single readings can be large; an effect the other way counts as inactive or inconclusive.

SMILES | GPT2 inh | IP6K1 inhibitor | IP6K1 inh cnf
CSc1nccc(N2CCC3(CCCN(CC4CC4)C3)C2)n1 (stereo not given) | - | - | .
COc1cc2c(cc1OCC1CC1)NC(=O)C21CCN(c2nc(C)cnc2C)CC1 | - | -32 | -
CC[n+]1c(-c2ccccc2)c2cc(N)ccc2c2ccc(N)cc21 | ? | -52 | ?
CN(C)CCc1c[nH]c2cccc(O)c12 | 10µM | - | .
CCCCC1CN2CCCC2CN1 (stereo not given) | - | - | .
CCOC(=O)[C@H]1CN(C(=O)c2ccc(F)cc2)[C@]2(C)C(=O)N(CC3CC3)c3ccccc3[C@H]12 | - | - | .
COc1ccc(NC(=O)OC[C@H]2C[C@@H]3CCN2C[C@@H]3c2cc(C3CCCC3)nc(-c3ccncc3)n2)cc1 | - | - | .
COc1cc2c(cc1OCc1ccccc1)NC(=O)C21CCN(Cc2nccs2)CC1 | ? | -33 | ?
CN1C(=O)CO[C@H]2CN(Cc3ncc[nH]3)C[C@H]21 | - | - | .
O=C(Nc1ccc(=O)n2c1[C@@H]1C[C@@H](CN(C(=O)NC3CCCCC3)C1)C2)c1ccco1 | - | - | .
c1cc2nc(C3CCCNC3)[nH]c2cn1 (stereo not given) | - | - | .
CN(C)CCc1c[nH]c2ccc(O)cc12 | - | - | .
Cc1cccc(OCC(=O)N2CC(N(Cc3ccncc3)CC(C)C)C2)c1 | - | - | .
C#C[C@H]1CN2CC[C@H]1C[C@@H]2CNCc1cccc(C#N)c1 | - | - | .
c1cnc2c(c1)ncn2C1CCNCC1 | . | - | .
O=c1oc2ccccc2c(O)c1Cc1c(O)c2ccccc2oc1=O | - | -25 | .
Cc1nc(-c2ccco2)cc([C@H]2CN3CC[C@H]2C[C@@H]3CNS(=O)(=O)c2cccs2)n1 | - | - | .
CCOC(=O)[C@H]1CN(S(=O)(=O)c2ccccc2)[C@]2(C)C(=O)N(CC(=O)N(C)C)c3ccccc3[C@H]12 | - | - | .
CN1c2ncccc2CN(Cc2ccccn2)CC[C@H]1CO | - | - | .
COc1cc2c(cc1OCC1CC1)NC(=O)C21CCN(c2ncc(F)cn2)CC1 | - | - | .
C[C@]12CCC(=O)C=C1CC[C@@H]1[C@H]3CC[C@](C)(O)[C@@]3(C)CC[C@@H]12 | - | - | .
N=c1c2c(-c3ccccc3)c(-c3ccccc3)n(Cc3ccccc3)c2ncn1C1CCC(O)CC1 (stereo not given) | - | . | -
COc1cc2c(cc1Oc1cccc(N(C)C)c1)NC(=O)C21CCN(C(=O)CN2CCOCC2)CC1 | - | - | .
COc1nn(CSP(=S)(OC)OC)c(=O)s1 | - | -46 | 10µM
COc1ccc(CC(=O)N2CC3(CCN(C)CC3)c3cc(OC)c(OCc4ccccc4)cc32)cc1 | - | - | .
SMILES | GPT2 inh | IP6K1 inhibitor | IP6K1 inh cnf
O=S1(=O)NC2(CCN(Cc3ccc(Cl)s3)C2)COc2ccncc21 (stereo not given) | - | - | .
CC(=O)[O][Hg][c]1ccccc1 | - | -61 | 0.65µM
C#C[C@H]1CN2CC[C@H]1C[C@@H]2CNC(=O)Nc1cc(OC)cc(OC)c1 | - | - | .
Cc1c(C(c2ccc(Br)cc2)c2c(O)c3ccccc3oc2=O)c(=O)n(-c2ccccc2)n1C (stereo not given) | . | - | .
CCCCCOc1cc2c(cc1-c1cc(/C=C/C(=O)O)ccc1O)C(C)(C)CCC2(C)C | - | -27 | ?
O=C(Cc1c(F)cccc1Cl)N1CCN(Cc2ccccc2)CC(O)C1 (stereo not given) | -[11.5 µM] | - | .
N#Cc1nn(-c2c(Cl)cc(C(F)(F)F)cc2Cl)c(N)c1S(=O)C(F)(F)F (stereo not given) | - | -41 | ?
CN(N=O)c1ccc(O)c(O)c1 | 3.2µM | . | .
C[C@H](N)C(=O)c1ccccc1 | ? | - | .
O=C(NC1CCCCC1)N1C[C@@H]2C[C@H](C1)c1c(-c3cccs3)ccc(=O)n1C2 | - | - | .
COc1ccc([C@@H]2CN(C(=O)C(=O)c3ccco3)[C@@H]3C4CCN(CC4)[C@@H]32)cc1 | - | - | .
CC(C)Cc1nc2cccnc2n1C1CCNCC1 | . | -33 | -
CCOC(=O)[C@H]1CN(C(=O)c2ccc(SC)cc2)[C@]2(C)C(=O)N(C)c3ccccc3[C@H]12 | - | - | .
CCOC(=O)[C@H]1CN(S(=O)(=O)c2ccccc2)[C@]2(C)C(=O)N(CC3CC3)c3ccccc3[C@H]12 | - | - | .
CCOc1ccc2c(n1)CCNC2 | - | -26 | -
Cc1ccc([C@H]2CN(C(=O)C(=O)c3cccn3C)[C@@H]3C4CCN(CC4)[C@H]23)cc1 | -[11.5 µM] | -30 | -
CCOC(=O)CC(SP(=S)(OC)OC)C(=O)OCC (stereo not given) | ? | -70! | 18µM
COc1ccc(-n2cc(C3=CCN(CCN4CCOCC4)CC3)cn2)cc1 | - | - | .
COc1cc2c(cc1OCc1ccncc1)NC(=O)C21CCN(Cc2ccccc2)CC1 | - | - | .
